PubChem BioAssay (NCATS)
Inconclusive results are not listed. Values without a mark were called inactive. Calls come from the whole dose curve.

molecular target: Vitamin D3 receptor (Homo sapiens) (UniProt P11473); experiment: qHTS assay for small molecule agonists of vitamin D receptor signaling (AID 588543); settings: HEK293T VDR-UAS-bla, beta-lactamase ratio, 16 h; series mostly up to 76.8 µM; activation: at the top concentration;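 note: 0% = DMSO basal and 100% = reference agonist control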
Outline: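 β-lactamase reporter, VDR-UAS-bla HEK293T, agonist mode. Cells plated 5 h at 37 °C, compound titration 16 h at 37 °C, CCF4 dye 2 h RT, ratio 460/530 nm. Hill fit → EC50, efficacy vs 50 nM 1α,25-(OH)2D3.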

Chain of Vitamin D3 receptor (Homo sapiens) (P11473 whole entry, looked up): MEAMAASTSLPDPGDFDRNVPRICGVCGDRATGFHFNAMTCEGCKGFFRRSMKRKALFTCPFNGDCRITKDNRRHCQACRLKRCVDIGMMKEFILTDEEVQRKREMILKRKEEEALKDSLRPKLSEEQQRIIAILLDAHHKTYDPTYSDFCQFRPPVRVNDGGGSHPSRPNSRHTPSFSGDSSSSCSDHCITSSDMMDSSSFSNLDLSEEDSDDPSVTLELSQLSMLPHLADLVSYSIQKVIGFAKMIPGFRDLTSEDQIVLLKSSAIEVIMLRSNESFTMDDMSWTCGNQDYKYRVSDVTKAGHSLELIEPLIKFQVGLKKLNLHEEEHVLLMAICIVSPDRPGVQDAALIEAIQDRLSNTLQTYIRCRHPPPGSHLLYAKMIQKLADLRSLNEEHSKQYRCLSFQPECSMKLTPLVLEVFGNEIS

SMILES | activation [%]
Cc1ccco1 | -1.33
Cc1ccc(Br)cc1 | 1.4
O=C(O)c1ccc(Cl)cc1Cl | -3.71
CC(C)Nc1ccccc1 | -0.83
CCCCCO | 3.09
OC1CCCC1 | 1.06
CSc1ccc(C=O)cc1 | 0.0999
CC(C)N=C=NC(C)C | 1.02
CC(C)CO | -1.7
Cc1ccc2ccccc2c1[N+](=O)[O-] | -0.0548
CO[Si](CCCNCCC[Si](OC)(OC)OC)(OC)OC | 4.3
CC(=O)C1(C)CC2=C(CCCC2(C)C)CC1C (stereo not drawn) | 4.83
CCOCCO | 0.633
NC(=O)CCCCC(N)=O | 0.899
C=C(C)C(=O)OCC(C)O (stereo not drawn) | 9.23
Cc1ccc(C)c([N+](=O)[O-])c1 | 0.73
Nc1ccc([N+](=O)[O-])c(N)c1 | 3.8
CCOc1ccccc1N | 3.44
C=CCn1c(=O)n(CC=C)c(=O)n(CC=C)c1=O | -1.72
CC1=C(/C=C/C(C)=C/C=C/C(C)=C\C=O)C(C)(C)CCC1 | 1.53
Nc1c(Cl)cc(Cl)cc1Cl | 3.37
Nc1nc(CC(=O)O)cs1 | 6.16
CC(O)CC(C)O (stereo not drawn) | -0.0691
